From the supplement of paper PMC6805474

What follows are molecules tested on Schistosoma mansoni schistosomula (Liberian) (assay: drug effect (1 - score/DMSO control score) (fraction); higher = more antischistosomal effect, active = 0.5 or more; extreme values may be limits of the assay). Conditions: 24 h; 10 µM.
How it was run: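 A plate was valid only if its 0.1% DMSO wells averaged a score of at least 2. Those wells ran beside duplicate wells in which 50 Liberian-strain Schistosoma mansoni schistosomula each, transformed mechanically from cercariae and pre-incubated at least 12 h, met 10 µM compound in Medium 199 with 5% FCS at 37 °C, 5% CO2. Scoring was visual at 10× at 24, 48 and 72 h, from 3 (normal) to 0 (dead) in quarter-point steps. Drug effect was derived from the mean test-well score against the mean DMSO-well score, with negatives set to zero.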
With O=C1O[C@@H](CO)CN1c1cc(F)c(C2=CCN(Cc3ccccc3)CC2)c(F)c1 the drug effect was 0.05 (inactive).
In the case of CCc1nn(C)c(C(=O)NCc2ccc(Oc3ccc(C)cc3)cc2)c1Cl, the drug effect was 0.364 (inactive).
CC(C)(C)C(O)C(Oc1ccc(-c2ccccc2)cc1)n1cncn1 (configuration not stated) was tested, and the drug effect was 0.0909 (inactive).
For Cc1nn(Cc2ccccc2)c(Cl)c1C(=O)NC1CCCCCC1, the drug effect was 0.0455 (inactive).
For CO[C@@H]1CN(c2ccc(C#CC3(O)CN4CCC3CC4)c(Cc3ccccc3)n2)C[C@H]1O (some centres not stated), the drug effect was < 0 (inactive).
In the case of Cc1cc(C2=NOC(c3cc(Cl)c(F)c(Cl)c3)(C(F)(F)F)C2)ccc1C(=O)NCc1ccc2c(c1)C(C)(C)OB2O (configuration not stated), the drug effect was 0.2 (inactive).
For O=C1O[C@@H](COc2ccon2)CN1c1cc(F)c(C2=CCN(Cc3ccccc3)CC2)c(F)c1, the drug effect was 0.1 (inactive).
In the case of CC1COC(Cn2cncn2)(c2ccc(Oc3ccc(Cl)cc3)cc2Cl)O1 (configuration not stated), the drug effect was 0.136 (inactive).
With CC1(C)OB(O)c2ccc(C3=NOC(c4cc(Cl)c(F)c(Cl)c4)(C(F)(F)F)C3)cc21 (configuration not stated) the drug effect was 1 (active).
For Nc1c2c(nc3sc4c(c13)CCCC4)CCCC2, the drug effect was 0.545 (active).
CO/C=C(/C(=O)OC)c1ccccc1Oc1cc(Oc2ccccc2C#N)ncn1 was tested, and the drug effect was 0.05 (inactive).
With Cc1nn(C)c(C)c1NS(=O)(=O)c1c(Cl)cc(-c2ccnc(N3CCNCC3)c2)cc1Cl the drug effect was 0.15 (inactive).
For CO/N=C(\C(=O)OC)c1ccccc1CO/N=C(\C)c1cccc(C(F)(F)F)c1, the drug effect was 0.05 (inactive).
For Cc1cccc(C(=O)Nc2ccnc(N(C)C3CCN(CC(C)C)CC3)c2)c1, the drug effect was 0.1 (inactive).

Same assay, conditions: 48 h; 10 µM
With O=C1O[C@@H](CO)CN1c1cc(F)c(C2=CCN(Cc3ccccc3)CC2)c(F)c1 the drug effect was 0.111 (inactive).
For CCc1nn(C)c(C(=O)NCc2ccc(Oc3ccc(C)cc3)cc2)c1Cl, the drug effect was 0.55 (active).
For CC(C)(C)C(O)C(Oc1ccc(-c2ccccc2)cc1)n1cncn1 (configuration not stated), the drug effect was 0.15 (inactive).
In the case of Cc1nn(Cc2ccccc2)c(Cl)c1C(=O)NC1CCCCCC1, the drug effect was 0.05 (inactive).
For CO[C@@H]1CN(c2ccc(C#CC3(O)CN4CCC3CC4)c(Cc3ccccc3)n2)C[C@H]1O (some centres not stated), the drug effect was < 0 (inactive).
For Cc1cc(C2=NOC(c3cc(Cl)c(F)c(Cl)c3)(C(F)(F)F)C2)ccc1C(=O)NCc1ccc2c(c1)C(C)(C)OB2O (configuration not stated), the drug effect was 0.135 (inactive).
In the case of O=C1O[C@@H](COc2ccon2)CN1c1cc(F)c(C2=CCN(Cc3ccccc3)CC2)c(F)c1, the drug effect was 0.167 (inactive).
With CC1COC(Cn2cncn2)(c2ccc(Oc3ccc(Cl)cc3)cc2Cl)O1 (configuration not stated) the drug effect was 0.25 (inactive).
CC1(C)OB(O)c2ccc(C3=NOC(c4cc(Cl)c(F)c(Cl)c4)(C(F)(F)F)C3)cc21 (configuration not stated) was tested, and the drug effect was 1 (active).
With Nc1c2c(nc3sc4c(c13)CCCC4)CCCC2 the drug effect was 0.8 (active).
With CO/C=C(/C(=O)OC)c1ccccc1Oc1cc(Oc2ccccc2C#N)ncn1 the drug effect was 0.027 (inactive).
With Cc1nn(C)c(C)c1NS(=O)(=O)c1c(Cl)cc(-c2ccnc(N3CCNCC3)c2)cc1Cl the drug effect was 0.0811 (inactive).
With CO/N=C(\C(=O)OC)c1ccccc1CO/N=C(\C)c1cccc(C(F)(F)F)c1 the drug effect was 0.027 (inactive).
With Cc1cccc(C(=O)Nc2ccnc(N(C)C3CCN(CC(C)C)CC3)c2)c1 the drug effect was 0.243 (inactive).

Same assay, conditions: 72 h; 10 µM
For O=C1O[C@@H](CO)CN1c1cc(F)c(C2=CCN(Cc3ccccc3)CC2)c(F)c1, the drug effect was 0.188 (inactive).
For CCc1nn(C)c(C(=O)NCc2ccc(Oc3ccc(C)cc3)cc2)c1Cl, the drug effect was 0.455 (inactive).
CC(C)(C)C(O)C(Oc1ccc(-c2ccccc2)cc1)n1cncn1 (configuration not stated) was tested, and the drug effect was 0.127 (inactive).
With Cc1nn(Cc2ccccc2)c(Cl)c1C(=O)NC1CCCCCC1 the drug effect was 0.0727 (inactive).
In the case of CO[C@@H]1CN(c2ccc(C#CC3(O)CN4CCC3CC4)c(Cc3ccccc3)n2)C[C@H]1O (some centres not stated), the drug effect was 0.111 (inactive).
With Cc1cc(C2=NOC(c3cc(Cl)c(F)c(Cl)c3)(C(F)(F)F)C2)ccc1C(=O)NCc1ccc2c(c1)C(C)(C)OB2O (configuration not stated) the drug effect was 0.167 (inactive).
With O=C1O[C@@H](COc2ccon2)CN1c1cc(F)c(C2=CCN(Cc3ccccc3)CC2)c(F)c1 the drug effect was 0.25 (inactive).
For CC1COC(Cn2cncn2)(c2ccc(Oc3ccc(Cl)cc3)cc2Cl)O1 (configuration not stated), the drug effect was 0.0727 (inactive).
For CC1(C)OB(O)c2ccc(C3=NOC(c4cc(Cl)c(F)c(Cl)c4)(C(F)(F)F)C3)cc21 (configuration not stated), the drug effect was 1 (active).
Nc1c2c(nc3sc4c(c13)CCCC4)CCCC2 was tested, and the drug effect was 0.564 (active).
With CO/C=C(/C(=O)OC)c1ccccc1Oc1cc(Oc2ccccc2C#N)ncn1 the drug effect was 0.111 (inactive).
For Cc1nn(C)c(C)c1NS(=O)(=O)c1c(Cl)cc(-c2ccnc(N3CCNCC3)c2)cc1Cl, the drug effect was 0.152 (inactive).
With CO/N=C(\C(=O)OC)c1ccccc1CO/N=C(\C)c1cccc(C(F)(F)F)c1 the drug effect was 0.152 (inactive).
Cc1cccc(C(=O)Nc2ccnc(N(C)C3CCN(CC(C)C)CC3)c2)c1 was tested, and the drug effect was 0.212 (inactive).
